Test results reported in PubChem BioAssay AID463173 (ICCB-Longwood Screening Facility, Harvard Medical School, 2010).
The campaign covered roughly 52,000 compounds. About 4,300 (8.3%) were called active. What follows is part of a selection rich in actives, with near analogues and random picks from the rest. Values without a mark were called inactive. No stated cut-off is given here; in the data, active means survival mostly below about 52% (no sharp cut-off); inactive means mostly above about 56%.

Tested on: DeltatarO mutant
Assay: S. aureus survival, RN4220 and DeltatarO strains – OD600, teichoic acid synthesis inhibitors, primary screen (AID 463173)
Settings: S. aureus RN4220 wild type/DeltatarO growth, OD600, 18 h, stronger effect = lower value, screened at 18.75 µg/mL (by protocol)

| Structure (SMILES) | survival |
| --- | --- |
| Cc1ccc(C)c(NC(=O)CCc2c(C)n(C)c3cc(-c4ccccc4C)nn3c2=O)c1 | 63% |
| Cc1ccc[n+](CC(=O)c2cccs2)c1 | 106% |
| Cc1ccc(Cn2cnc3nc4c(cc3c2=O)CCCC4)cc1 | 81% |
| Cc1ccc2nc(-c3ccncc3)c(Nc3ccc(C(C)C)cc3)n2c1 | 75% |
| COc1ccccc1OCCCn1c(-c2ccc(Cl)cc2)nc2ccccc2c1=O | 29% (active) |
| O=c1c2cc3c(cc2nc2sc(Nc4cccc([N+](=O)[O-])c4)nn12)OCO3 | 123% |
| O=C(NC1CCCCC1)C(Cc1ccccc1)N1C(=O)C2C3C=CC(C3)C2C1=O (configuration not stated) | 92% |
| CCOC(=O)c1cc(-c2ccc(F)cc2)n(CCC(=O)NCc2ccccc2OC)c1C | 52% (active) |
| N/N=C1\C(=N/O)CCc2nonc21 | 95% |
| COc1ccc(-n2c(SCCC(C)C)nc3sc4c(c3c2=O)CC(C(C)C)OC4)cc1 (configuration not stated) | 30% (active) |
| Cc1ccc(Cl)cc1NC(=O)c1csnn1 | 78% |
| CCCCNC(=O)CCC1N=C2c3ccccc3N=C(SCC(=O)NCCc3ccc(OC)c(OC)c3)N2C1=O (configuration not stated) | 64% |
| Cc1cccc(C(=O)Nc2cccc(C(=O)OCc3cc(=O)n4nc(C(C)C)sc4n3)c2)c1 | 113% |
| Cc1cc(N2CCN(c3ccc(F)cc3)CC2)n2cnnc2n1 | 79% |
| Cc1c(NC(=O)c2ccc(-c3cccc([N+](=O)[O-])c3)o2)cccc1-c1nc2cc(Cl)ccc2o1 | 52% |
| CC(=O)Nc1ccc(NC(=O)c2oc3ccc4c(c3c2C)C(=O)CC(C)(C)O4)cc1 | 75% |
| Cc1ccc(Sc2c(C(=O)NCc3cccc(F)c3)[nH]c3ccccc23)cc1 | 72% |
| O=C(Nc1ccc(OC(F)(F)F)cc1)C1CCN(S(=O)(=O)c2ccc3[nH]c(=O)ccc3c2)CC1 | 92% |
| COc1cccc(N2CC(NC(=O)COc3ccc4ccccc4c3)CC2=O)c1 (configuration not stated) | 107% |
| CCSc1ncc(Cl)c(C(=O)Nc2c(C(=O)c3ccccc3)oc3ccccc23)n1 | 79% |
| COc1ccc(OC)c(CNCc2c(C(=O)O)n(Cc3ccccc3)c3cc(OC)ccc23)c1 | 77% |
| CCOc1ccc(NC(=O)c2cnc3sc(N4CCOCC4)nn3c2=O)cc1 | 97% |
| CCOc1ccc(CNC(=O)Cc2ccc(NC(=O)N3CCCCc4ccccc43)cc2)cc1OC | 85% |

| Structure (SMILES) | survival |
| --- | --- |
| O=C(Nc1cccnc1)c1cc(-c2cccc(Cl)c2)on1 | 115% |
| COc1ccc(Br)cc1CNC(=O)c1cc(=O)[nH]c2ccc(S(=O)(=O)N3CCCCC3C)cc12 (configuration not stated) | 82% |
| CCOC(=O)c1ccc(NC(=O)CCCc2nc(-c3cc(OC)c(OC)c(OC)c3)no2)cc1 | 44% (active) |
| CCOc1ccc(CCNC(=O)CCN2N=C(c3ccc(OC)cc3)CCC2=O)cc1OCC | 81% |
| CCOC(=O)c1c(-c2ccccc2)oc2ccc(OCc3ccccc3Br)cc12 | 38% (active) |
| Fc1ccc(Nc2nc3nonc3nc2Nc2cccc(C(F)(F)F)c2)cc1 | -2% (active) |
| O=C(c1cccc(F)c1)N1CCC(c2c[nH]c3ccccc23)(c2c[nH]c3ccccc23)CC1 | 86% |
| CCCOc1ccc(/C=C/C(=O)Nc2sc3c(c2C(=O)OCC)CCC(C)C3)cc1OC (configuration not stated) | 51% |
| Cc1nn(C(C)C(=O)Nc2cccc(F)c2)c(=O)c2c1sc1ccccc12 (configuration not stated) | 108% |
| CC(=O)Nc1cc(C(=O)NCc2ccc(C)cc2)ccc1Sc1ccc(C)cc1 | 96% |
| CCOc1ccc(CNC(=O)c2sc3nc(C)cc(C)c3c2-n2cccc2)cc1 | 75% |
| COc1ccccc1CNC(=O)C(NS(=O)(=O)c1ccc2c(c1)CCN2C(C)=O)C(C)C (configuration not stated) | 79% |
| CCC(C)c1ccc(OCC(=O)Nc2ccc(-c3nc4ncccc4o3)cc2)cc1 (configuration not stated) | 44% |
| Cc1c(-c2nsc(NC(=O)c3ccc(Cl)cc3)n2)nnn1-c1ccc(C(C)C)cc1 | 66% |
| Cc1cc(NC(=O)CCNS(=O)(=O)c2cccc3nsnc23)ccc1Br | 102% |
| CCS(=O)(=O)c1nc(S(=O)(=O)c2ccc(C)cc2)c(NCCCOC)s1 | 97% |
| COc1ccc(N2CCN(C(=O)c3oc4ccccc4c3NC(=O)c3ccccc3OC)CC2)cc1 | 131% |
| O=C(CN1CCC(N2CCCCC2)CC1)Nc1ccc2c(c1)OCCO2 | 96% |
| COC(=O)c1cc2oc(C)cc2n1Cc1ccccc1Cl | -8% (active) |
| CC(=O)N1c2ccc(S(=O)(=O)N3CCN(c4cc(Cl)ccc4C)CC3)cc2CC1C (configuration not stated) | 87% |
| Nn1c(SCCC(=O)O)nnc1-c1ccccc1 | 83% |
| CCCCn1c2ccc(F)cc2c2nnc(SCCN(CC)CC)nc21 | 178% |
| CCOc1ccc(-n2nc(CO)c(C(=O)NCC(C)O)n2)cc1 (configuration not stated) | 39% (active) |

| Structure (SMILES) | survival |
| --- | --- |
| COc1ccc(OC)c(S(=O)(=O)Nc2cc3c(C(C)=O)c(C)oc3c3ccccc23)c1 | 52% |
| CC(=O)Nc1ccccc1-c1nc2ccccc2n(CC(=O)Nc2cccc(C(F)(F)F)c2)c1=O | 45% (active) |
| CCOCCc1nnc(NC(=O)C(=O)c2cc(C)n(-c3cccc(C)c3)c2C)s1 | 65% |
| CCCN(C(=O)c1cc2c(s1)-c1ccccc1OC2)c1ccc(C(C)C)cc1 | -3% (active) |
| CC(C)c1n[nH]c(=S)n1C | 84% |
| Cc1cc(C)cc(NC(=O)C(=O)NCC(c2cccnc2)N2CCN(c3ccccc3)CC2)c1 (configuration not stated) | 56% |
| CCOc1ccc(NC(=O)c2c(NC(=O)Cc3ccccc3)sc3c2CCC(C)C3)cc1 (configuration not stated) | 46% |
| O=C(CS(=O)(=O)c1nc(-c2ccc(Cl)cc2)cn1-c1ccccc1)Nc1cccc(Cl)c1 | 68% |
| Cn1nnnc1SCCCNCc1ccccc1OCc1ccccc1F | 72% |
| COc1ccccc1OCCSc1nc(-c2ccc(C(C)(C)C)cc2)nc2cc(=O)[nH]n12 | 49% |
| O=S(=O)(NCCc1csc2nc(-c3ccccc3)nn12)c1cccs1 | 72% |
| Cc1ccc(NC(=O)Cn2ncn3c(cc4ccccc43)c2=O)c(C)c1 | 45% (active) |
| COCCn1c(C)cc(O)c(C(c2ccc(OC)cc2)N2CCN(c3ccccc3)CC2)c1=O (configuration not stated) | 58% |
| COc1ccccc1Nc1ncc(C(=O)Nc2ccc(OC)c(OC)c2)c2ccccc12 | 43% (active) |
| Cn1nccc1C(=O)NCc1ccc2c(c1)CCN2C(=O)c1ccc(F)cc1 | 65% |
| CCOc1ccc(C2CC(=O)Nc3c2c(=O)nc(SCc2ccccc2C)n3C)cc1OC (configuration not stated) | 42% (active) |
| COc1ccc2cc3cc(C(=O)N4CCN(c5cccc(C(F)(F)F)c5)CC4)sc3nc2c1 | 119% |
| COc1ccc(NC(=O)c2oc3ccccc3c2NC(=O)C23CC4CC(CC(C4)C2)C3)cc1 | 80% |
| Cc1ccc(CNC(=O)C2CCCCN2S(=O)(=O)c2ccc(F)cc2)cc1 (configuration not stated) | 84% |
| CCN1CCN(CCCNC(=O)c2cc3c(s2)-c2c(C)cccc2OC3)CC1 | 102% |
| CCCCc1nc2ccccc2n2c(-c3ccc(OC)cc3)c3c(=O)n(C)c(=O)n(C)c3c12 | 49% |
| Cc1ccc2c(c1)c(=O)c(C(=O)c1ccc3c(c1)OCO3)cn2Cc1ccc(Cl)cc1 | 46% (active) |
| COc1ccc(CNC(=O)CSc2n[nH]c(-c3ccc(F)cc3)n2)cc1 | 109% |

| Structure (SMILES) | survival |
| --- | --- |
| Brc1cccc(-c2nnn3c2nc(NC2CCCCC2)c2ccccc23)c1 | 64% |
| COc1ccc2nc(SCC(=O)O)[nH]c2c1 | 104% |
| COc1ccc(-n2nc(C(=O)N3CCN(c4cccc(C)c4)C(C)C3)c3c4ccccc4n(C)c3c2=O)cc1 (configuration not stated) | 76% |
| Cc1ccc(Oc2coc3cc(OCC(=O)NC4CCCCC4)ccc3c2=O)cc1 | 55% |
| NS(=O)(=O)c1ccc(CCNC(=O)Cn2c(=O)c3cccn3c3ccc(F)cc32)cc1 | 89% |
| COc1ccc(CCNC(=O)c2c(Nc3ccccc3C)sc(C(=O)c3ccccc3)c2N)cc1OC | 66% |
| COc1ccc(OC)c(CNC(=O)Cc2ccc(NC(=O)N3CCCCc4ccccc43)cc2)c1 | 99% |
| COc1ccc(OCc2ccc(-c3nc(C#N)c(N4CCN(C)CC4)o3)o2)cc1 | 52% |
| Cc1cccc(NC(=O)c2ccc3c(c2)CCN3S(=O)(=O)c2ccccc2)c1C | 38% (active) |
| Cc1ccc(Cn2c(=O)n(-c3ccccc3)c(=O)c3ccc(C(=O)NCc4ccco4)cc32)cc1 | 75% |
| CC(=O)Nc1ccc(-n2c(CCC(=O)O)ccc2-c2ccc(Br)cc2)cc1 | 45% (active) |
| CC(=O)c1ccc(NC(=O)CN(C)S(=O)(=O)c2cc3c(cc2Cl)NC(=O)CO3)cc1 | 72% |
| Cc1cc(S(=O)(=O)Nc2cc3c(cc2N2CCOCC2)n(C)c(=O)c(=O)n3C)ccc1F | 72% |
| CCOc1ccc(C(=O)c2cn(CC(=O)Nc3ccc(F)c(F)c3)c3cc4c(cc3c2=O)OCCO4)cc1 | 130% |
| CN(C)c1ccc(NC(=O)Cn2c(SCc3ccc(F)cc3)nc3ccncc32)cc1 | 72% |
| Cc1ccc(OCC(=O)Nc2ccc3c(c2)sc(=O)n3C)cc1 | 110% |
| Cn1cnc2c(=O)oc3ccc(S(=O)(=O)N4CCN(c5ccccc5)CC4)cc3c21 | 77% |
| O=S(=O)(c1ccc(Br)cc1)c1nc(-c2ccco2)oc1SCc1ccccc1F | 44% (active) |
| Cc1cc(C)c(NC(=O)CSc2nncn3c2cc2oc(C)cc23)c(C)c1 | 65% |
| CCC(Cn1nnc2ccccc2c1=O)NC(=O)Nc1cc(C)cc(C)c1 (configuration not stated) | 41% (active) |
| COc1cc(C(=O)Nc2c(C(=O)Nc3ccccc3F)oc3ccccc23)cc(OC)c1OC | 52% |
| CCn1c2ccccc2c2cc(CN3CCN(Cc4cccc(Cl)c4)CC3)ccc21 | -1% (active) |
| Cc1ccc(NC(=O)c2ccc(NC(=O)N3CCSc4ncccc43)cc2)c(Cl)c1 | 64% |
